PubChem BioAssay AID1159580 (chemical genetic matrix, 2015)
Several values for one entry are separate records, joined by “and”; a condition that tells them apart may be missing. Identical values can stand only once. Out of some 5,500 compounds screened, about 2,000 (36%) were called active. Another 18% or so got no clear call; they are omitted. Rule as the data show it: active = normalized growth mostly below about 0.91 (no sharp cut-off); inconclusive = no clear call, values can overlap the other calls; inactive = mostly above about 0.92. The list shows a part of the results.

Test: chemical genetic growth profiling, strain panel (AID 1159580);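 also: tested at 20 µM; growth read once vehicle control cultures reached saturation at 30 °C; 1 = growth at the plate median or of vehicle wells; lower values mean less growth of the strain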
Conditions: S. cerevisiae deletion strains, growth OD

Measured: normalized growth

Cn1c(=O)c2c(ncn2CC(O)CO)n(C)c1=O (configuration not stated)
inactive: locus YAL013W, strain DEP1, stronger effect = lower value 1.01 | locus YAL021C, strain ccr4, stronger effect = lower value 0.97 | locus YAL026C, strain drs2, stronger effect = lower value 0.967 | locus YAL030W, strain snc1, stronger effect = lower value 0.989 | locus YBL061C, strain skt5, stronger effect = lower value 0.992 | locus YBR009C, strain hhf1, stronger effect = lower value 0.982 | locus YBR021W, strain FUR4, stronger effect = lower value 1.03 | locus YBR023C, strain chs3, stronger effect = lower value 1 | locus YBR171W, strain sec66, stronger effect = lower value 0.978 | locus YBR229C, strain ROT2, stronger effect = lower value 1.01 | locus YBR231C, strain swc5, stronger effect = lower value 1 | locus YBR279W, strain paf1, stronger effect = lower value 0.972 | locus YCL011C, strain gbp2, stronger effect = lower value 0.99 | locus YCL016C, strain dcc1, stronger effect = lower value 1.01 | locus YCL029C, strain bik1, stronger effect = lower value 0.96 | locus YCL061C, strain MRC1, stronger effect = lower value 1 | locus YCL069W, strain vba3, stronger effect = lower value 0.953 | locus YCR088W, strain abp1, stronger effect = lower value 0.989 | locus YDL005C, strain med2, stronger effect = lower value 0.972 | locus YDL035C, strain GPR1, stronger effect = lower value 1.05 | locus YDL040C, strain nat1, stronger effect = lower value 0.986 | locus YDL074C, strain BRE1, stronger effect = lower value 1.02 | locus YDL101C, strain DUN1, stronger effect = lower value 0.995 | locus YDL185W, strain tfp1, stronger effect = lower value 0.954 | locus YDL192W, strain arf1, stronger effect = lower value 0.972 | locus YDR001C, strain nth1, stronger effect = lower value 0.97 | locus YDR069C, strain doa4, stronger effect = lower value 0.958 | locus YDR101C, strain arx1, stronger effect = lower value 1.01 | locus YDR137W, strain rgp1, stronger effect = lower value 0.986 | locus YDR159W, strain sac3, stronger effect = lower value 0.942 | locus YDR162C, strain NBP2, stronger effect = lower value 1.02 | locus YDR195W, strain ref2 0.951 | locus YDR297W, strain sur2, stronger effect = lower value 0.991 | locus YDR318W, strain mcm21, stronger effect = lower value 0.977 | locus YDR334W, strain swr1, stronger effect = lower value 0.973 | locus YDR335W, strain msn5, stronger effect = lower value 0.981 | locus YDR388W, stronger effect = lower value 0.988 | locus YDR392W, strain spt3, stronger effect = lower value 0.939 | locus YDR502C, strain sam2, stronger effect = lower value 0.984 | locus YEL003W, strain gim4, stronger effect = lower value 0.981 | locus YEL037C, strain rad23, stronger effect = lower value 0.972 | locus YEL061C, strain CIN8 (second series), stronger effect = lower value 0.97 | locus YEL061C, strain CIN8, stronger effect = lower value 0.997 | locus YER015W, strain faa2, stronger effect = lower value 0.993 | locus YER016W, strain bim1, stronger effect = lower value 0.951 | locus YER110C, stronger effect = lower value 0.943 | locus YER111C, strain swi4, stronger effect = lower value 0.988 | locus YER155C, strain BEM2 (second series), stronger effect = lower value 0.953 | locus YER155C, strain BEM2, stronger effect = lower value 1 | locus YER167W, strain BCK2, stronger effect = lower value 0.996 | locus YFR010W, strain ubp6, stronger effect = lower value 0.967 | locus YGL078C, strain dbp3, stronger effect = lower value 0.978 | locus YGL086W, strain mad1, stronger effect = lower value 1.01 | locus YGL167C, strain pmr1, stronger effect = lower value 0.989 | locus YGL173C, strain kem1, stronger effect = lower value 0.97 | locus YGL227W, strain vid30, stronger effect = lower value 0.987 | locus YGL240W, strain doc1, stronger effect = lower value 0.973 | locus YGL248W, strain PDE1, stronger effect = lower value 0.995 | locus YGL253W, strain hxk2, stronger effect = lower value 0.972 | locus YGR078C, strain PAC10, stronger effect = lower value 1.01 | locus YGR135W, strain pre9, stronger effect = lower value 0.954 | locus YGR252W, strain gcn5, stronger effect = lower value 0.987 | locus YHR013C, strain ard1, stronger effect = lower value 0.975 | locus YHR027C, strain rpn1, stronger effect = lower value 0.981 | locus YHR030C, strain SLT2, stronger effect = lower value 1 and 1.02 | locus YHR079C, strain IRE1 (second series), stronger effect = lower value 0.968 | locus YHR079C, strain IRE1, stronger effect = lower value 1.08 | locus YHR094C, strain hxt1, stronger effect = lower value 0.984 | locus YHR129C, strain ARP1, stronger effect = lower value 1.01 | locus YHR142W, strain chs7, stronger effect = lower value 0.992 | locus YHR200W, strain rpn10, stronger effect = lower value 0.97 | locus YIL066C, strain RNR3, stronger effect = lower value 1.01 | locus YIL073C, strain SPO22, stronger effect = lower value 0.908 | locus YIL125W, strain kgd1, stronger effect = lower value 0.992 | locus YIR030C, strain dcg1, stronger effect = lower value 0.949 | locus YJL092W, strain hpr5, stronger effect = lower value 0.998 | locus YJL095W, strain BCK1 (second series), stronger effect = lower value 0.989 | locus YJL095W, strain BCK1, stronger effect = lower value 0.982 and 1.02 | locus YJL115W, strain asf1, stronger effect = lower value 0.979 | locus YJL129C, strain trk1, stronger effect = lower value 0.994 | locus YJL134W, strain LCB3, stronger effect = lower value 1 | locus YJL154C, strain vps35, stronger effect = lower value 0.972 | locus YJL164C, strain tpk1, stronger effect = lower value 0.998 | locus YJL166W, strain qcr8, stronger effect = lower value 1.04 | locus YJL168C, strain set2, stronger effect = lower value 0.98 | locus YJL187C, strain SWE1 (second series), stronger effect = lower value 0.988 | locus YJL187C, strain SWE1, stronger effect = lower value 0.981 | locus YJR043C, strain POL32, stronger effect = lower value 1.06 | locus YJR066W, strain TOR1, stronger effect = lower value 0.952 | locus YKL009W, strain mrt4, stronger effect = lower value 0.979 | locus YKL068W, stronger effect = lower value 0.982 | locus YKL085W, strain MDH1 (second series), stronger effect = lower value 1.01 | locus YKL085W, strain MDH1, stronger effect = lower value 1.01 | locus YKL160W, strain elf1, stronger effect = lower value 1.06 | locus YKR001C, strain vps1, stronger effect = lower value 0.975 | locus YKR026C, strain gcn3, stronger effect = lower value 0.974 | locus YKR091W, strain srl3, stronger effect = lower value 0.994 | locus YLL001W, strain dnm1, stronger effect = lower value 1.03 | locus YLL026W, stronger effect = lower value 0.987 | locus YLL041C, strain sdh2, stronger effect = lower value 0.979 | locus YLR027C, strain aat2, stronger effect = lower value 0.973 | locus YLR039C, strain RIC1, stronger effect = lower value 1.01 | locus YLR058C, strain SHM2, stronger effect = lower value 0.996 | locus YLR102C, strain apc9, stronger effect = lower value 0.975 | locus YLR113W, strain HOG1, stronger effect = lower value 1.06 | locus YLR221C, strain rsa3, stronger effect = lower value 1.03 | locus YLR258W, strain gsy2, stronger effect = lower value 0.985 | locus YLR262C, strain YPT6 (second series), stronger effect = lower value 0.991 | locus YLR262C, strain YPT6, stronger effect = lower value 0.939 | locus YLR268W, strain sec22, stronger effect = lower value 0.966 | locus YLR320W, strain mms22, stronger effect = lower value 1.04 | locus YLR330W, strain CHS5, stronger effect = lower value 0.999 | locus YLR342W, strain FKS1 (second series), stronger effect = lower value 1.08 | locus YLR342W, strain FKS1, stronger effect = lower value 0.983 | locus YLR357W, strain rsc2, stronger effect = lower value 0.989 | locus YLR370C, strain arc18, stronger effect = lower value 0.981 | locus YLR371W, strain rom2, stronger effect = lower value 0.963 | locus YLR384C, strain iki3, stronger effect = lower value 0.98 | locus YLR418C, strain cdc73, stronger effect = lower value 0.996 | locus YML016C, strain PPZ1, stronger effect = lower value 1.01 | locus YML032C, strain rad52, stronger effect = lower value 0.988 | locus YML120C, strain ndi1, stronger effect = lower value 1.01 | locus YML124C, strain tub3, stronger effect = lower value 0.988 | locus YMR058W, strain fet3, stronger effect = lower value 0.981 | locus YMR078C, strain ctf18, stronger effect = lower value 0.966 | locus YMR125W, strain sto1, stronger effect = lower value 0.979 | locus YMR129W, stronger effect = lower value 0.966 | locus YMR205C, strain PFK2, stronger effect = lower value 1.04 | locus YMR223W, strain ubp8, stronger effect = lower value 0.973 | locus YMR231W, strain pep5, stronger effect = lower value 0.97 | locus YMR307W, strain GAS1, stronger effect = lower value 1.05 | locus YNL067W, strain RPL9B, stronger effect = lower value 0.97 | locus YNL071W, strain lat1, stronger effect = lower value 0.975 | locus YNL128W, strain TEP1, stronger effect = lower value 0.969 | locus YNL153C, strain GIM3, stronger effect = lower value 1 | locus YNL183C, strain NPR1, stronger effect = lower value 0.987 | locus YNL209W, strain ssb2, stronger effect = lower value 0.995 | locus YNL233W, strain BNI4, stronger effect = lower value 1.01 | locus YNL248C, strain rpa49, stronger effect = lower value 0.978 | locus YNL250W, strain rad50, stronger effect = lower value 0.974 | locus YNL271C, strain bni1, stronger effect = lower value 0.973 | locus YNL298W, strain CLA4, stronger effect = lower value 0.969 | locus YNL307C, strain MCK1, stronger effect = lower value 0.983 | locus YNL322C, strain KRE1 (second series), stronger effect = lower value 0.983 | locus YNL322C, strain KRE1, stronger effect = lower value 0.998 | locus YNR049C, strain mso1, stronger effect = lower value 0.988 | locus YNR052C, strain pop2, stronger effect = lower value 0.969 | locus YOL006C, strain TOP1, stronger effect = lower value 0.966 | locus YOL012C, strain htz1 0.82 | locus YOL147C, strain pex11, stronger effect = lower value 0.974 | locus YOR001W, strain rrp6, stronger effect = lower value 0.93 | locus YOR061W, strain CKA2, stronger effect = lower value 1 | locus YOR069W, strain VPS5, stronger effect = lower value 1.01 | locus YOR070C, strain gyp1, stronger effect = lower value 0.989 | locus YOR080W, strain dia2, stronger effect = lower value 0.984 | locus YOR083W, strain WHI5, stronger effect = lower value 1.07 | locus YOR106W, strain vam3, stronger effect = lower value 1.02 | locus YOR136W, strain idh2, stronger effect = lower value 0.976 | locus YOR144C, strain elg1, stronger effect = lower value 0.98 | locus YOR184W, strain ser1, stronger effect = lower value 0.957 | locus YOR231W, strain MKK1, stronger effect = lower value 1.03 | locus YOR265W, strain rbl2, stronger effect = lower value 0.986 | locus YOR270C, strain vph1, stronger effect = lower value 0.982 | locus YOR290C, strain snf2, stronger effect = lower value 0.954 | locus YOR316C, strain cot1, stronger effect = lower value 0.959 | locus YPL051W, strain arl3, stronger effect = lower value 0.991 | locus YPL055C, strain LGE1, stronger effect = lower value 1.01 | locus YPL078C, strain atp4, stronger effect = lower value 1.03 | locus YPL106C, strain sse1, stronger effect = lower value 1 | locus YPL240C, strain hsp82, stronger effect = lower value 0.97 | locus YPL241C, strain CIN2, stronger effect = lower value 1 | locus YPL256C, strain CLN2, stronger effect = lower value 1.02 | locus YPR119W, strain clb2, stronger effect = lower value 0.967 | locus YPR141C, strain kar3, stronger effect = lower value 0.95 | locus YPR163C, strain tif3, stronger effect = lower value 0.98 | locus YPR167C, strain met16, stronger effect = lower value 0.968 | strain wtn01, stronger effect = lower value 0.997
